Test results: PubChem BioAssay AID463173 (ICCB-Longwood Screening Facility, Harvard Medical School, 2010)
Hit rate of the full screen: of about 52,000 compounds, about 1,700 (3.3%) were called active. The entries come from a sample that favours actives as a whole. Unmarked numbers belong to inactive results. Rule as the data show it: active = survival mostly below about 52% (no sharp cut-off); inactive = mostly above about 56%.

Each molecule was assayed on Wild type (assay: growth inhibition of S. aureus wild type versus tarO mutant, primary screen, teichoic acid synthesis inhibitors, RN4220, OD600 (AID 463173)). Conditions: S. aureus RN4220 wild type/DeltatarO growth, OD600, 18 h, hits give low values, screened at 18.75 µg/mL (by protocol).

Row | SMILES | survival
1 | CCOC(=O)Cn1c(=O)oc2cc(S(=O)(=O)N3CCN(c4ccc(C(C)=O)cc4)CC3)ccc21 | 81%
2 | COC(=O)c1cc2oc(C)cc2n1Cc1ccccc1Cl | -2% (active)
3 | CCN1C(=O)C(O)(C(C)C(=O)c2ccccc2)c2ccccc21 (centres undefined) | 111%
4 | O=C(Nc1ccccc1C(F)(F)F)C1CCN(c2nnc(-n3cccc3)s2)CC1 | 113%
5 | Cc1ccc(-c2nc(C)c(CCNC(=O)C(=O)Nc3ccc(C)c(Cl)c3)s2)cc1 | 76%
6 | CN(C)c1ccc(CNC(=O)CCCn2ccc3cc(S(=O)(=O)N4CCCC4)ccc32)cc1 | 0% (active)
7 | O=S(=O)(c1ccccc1)c1nc(-c2ccccc2F)oc1N1CCOCC1 | 77%
8 | COc1ccc(-c2noc(C(C)NC(=O)c3ccco3)n2)cc1 (centres undefined) | 107%
9 | CCOc1ccc(CNC(=O)c2[nH]c3ccccc3c2Sc2ccc(C)cc2)cc1 | 120%
10 | CC1CCc2c(sc(NC(=O)CCCOc3ccc(C(C)(C)C)cc3)c2C(N)=O)C1 (centres undefined) | 79%
11 | CCOc1ccc(CCNC(=O)c2ccc3nc(N4CCC(C)CC4)sc3c2)cc1OCC | 73%
12 | O=C(c1cccn1-c1nnc(N2CCCC2)s1)N1CCN(c2ccccc2)CC1 | 19%
13 | COC(=O)c1cc2sc(C)cc2n1Cc1ccc(F)cc1Cl | 65%
14 | Cc1cc2ccccc2n1-c1ccc(C(=O)N2CCC(C(=O)NCc3ccccc3Cl)CC2)s1 | 60%
15 | COC(=O)c1scc(-c2ccccc2)c1S(=O)(=O)Nc1cccc(C)c1C | 100%
16 | COc1ccc(Cn2ccc3nc(C)c(C(=O)Nc4ccc(F)cc4)cc3c2=O)cc1 | -3% (active)
17 | Cc1ccc(-n2ncc(C(=O)NCc3ccccn3)c2C2CCN(C(=O)OC(C)(C)C)CC2)c(C)c1 | 45%
18 | CSc1ccc(C(=O)Nc2ccc(-c3nc4ccccc4s3)c(O)c2)cc1 | 0% (active)
19 | CCN(CC)CCCNC(=O)c1c(C)oc2ncn(CC(C)C)c(=O)c12 | 81%
20 | O=C(NCc1ccccc1)NC1COc2ccccc2C1 (centres undefined) | 82%
21 | O=C(Nc1ccc(Br)cc1F)N1CCC(CN2CCc3ccccc3C2)CC1 | 63%
22 | COC(=O)c1cc2occc2n1Cc1nc(-c2ccc(C)cc2)oc1C | 48%

Row | SMILES | survival
23 | CN(C)CC(O)C1CCOC(C)(C)C1 (centres undefined) | 111%
24 | CCCCSc1nc(-c2cccc(OC)c2)nc2c1Cc1c(CO)cnc(C)c1O2 | 86%
25 | Cn1ncc2c(N3CCN(c4ccccc4Cl)CC3)ncnc21 | 127%
26 | COc1ccccc1CCNC(=O)c1cccn1-c1nnc(N2CCCCC2)s1 | 87%
27 | C#CCn1c(O)c(N=NC(=O)c2ccncc2)c2cc(Br)ccc21 | 110%
28 | COc1ccc2c(Sc3ccccc3)c(C(=O)NCc3ccc(OC(C)C)cc3)[nH]c2c1 | 125%
29 | CCn1c(SCCN2CCCC2)nnc1C1CCCN(C(=O)c2ccc3c(c2)OCO3)C1 (centres undefined) | 114%
30 | Cc1cc(C)c(NC(=O)c2cc(C)nc3c2c(C)nn3-c2cccc(F)c2)c(C)c1 | 83%
31 | O=C(CCn1ccc2cc(S(=O)(=O)N3CCCC3)ccc21)NCc1cccc(Cl)c1 | -1% (active)
32 | COC(=O)c1sc(-c2ccccc2)cc1NC(=O)Nc1ccccc1Cl | 5% (active)
33 | CCCN1C(C(=O)c2ccccc2)=C(OC(=O)COc2ccccc2)c2ccccc2S1(=O)=O | 72%
34 | Cc1nn(C)c2c1c(-c1ccccc1)cc(=O)n2CC(=O)NC(C)C | 70%
35 | CCOc1ccccc1NC(=O)N1c2ccccc2Sc2ccccc21 | 61%
36 | CC1CCN(C(=O)Cn2c(SCC(=O)Nc3ccc(F)cc3)nc3ccccc32)CC1 | 70%
37 | Cc1ccc(C)c(NC(=O)CSc2nc3c([nH]c4ccccc43)c(=O)n2-c2ccc(F)cc2)c1 | 0% (active)
38 | O=C(c1cccs1)c1cn(CCOc2ccc(Cl)cc2)c2ccccc12 | 80%
39 | Cc1ccc(-c2nc3ccc(Cl)cn3c2Nc2ccccc2C)s1 | 94%
40 | CCOC(=O)c1c(NC(=O)c2ccc(OC)c(OC)c2)sc2c1CCCCC2 | 69%
41 | Cc1ccc(S(=O)(=O)N2CCN(Cc3ccc4c(c3)OCO4)CC2)cc1 | 64%
42 | CC(C)N(Cc1nc(-c2ccc(Cl)cc2)no1)C(=O)c1ccc(C(C)(C)C)cc1 | 0% (active)
43 | COc1ccc(CC(=O)Nc2ccc(-c3nc4ccccc4s3)c(C)c2)cc1 | 69%
44 | CCOc1cc(CNc2ccc(C(=O)O)cc2)ccc1OCc1ccccc1 | 57%

Row | SMILES | survival
45 | Cc1nc(N2CCCC2)c2c(C(=O)Nc3cccc(Cl)c3)c(C)oc2n1 | -3% (active)
46 | CCOc1ccc(NC(=O)N2CCC(CN3CCC(C)CC3)CC2)cc1 | 127%
47 | Cc1ccccc1NC(=O)c1cc2c(-c3ccccc3)nn(-c3ccccc3)c2s1 | 86%
48 | Cc1oc(-c2cccc(Cl)c2)nc1CN1CCCC(C(=O)NCCc2ccc(Cl)cc2)C1 (centres undefined) | -2% (active)
49 | CCCSc1oc(-c2cccs2)nc1S(=O)(=O)c1ccc(C)cc1 | 39%
50 | COc1ccccc1Cn1cc(C(=O)c2ccccc2)c(=O)c2cc(OC)c(OC)cc21 | 10% (active)
51 | CC(C)NC(=O)C1CCCCC1C(=O)O (centres undefined) | 88%
52 | COC(=O)c1cc2oc(C)cc2n1Cc1ccc(Br)cc1F | 48%
53 | Cn1cc(-c2cc3n(n2)CCC(=O)N3CCCC(=O)NCc2ccccc2)c2ccccc21 | 76%
54 | Cc1cccc(CNC(=O)Cc2csc3ccccc23)c1 | 116%
55 | CCCN1CCN(c2ncnc3sc(C(=O)Nc4ccc(N(CC)CC)cc4C)c(C)c23)CC1 | 128%
56 | Cc1ccc(C(=O)NCC(c2ccco2)S(=O)(=O)c2ccc(Cl)cc2)cc1C (centres undefined) | 14% (active)
57 | O=C(Cn1c(=O)n(-c2ccccc2)c(=O)c2c3c(sc21)CCC3)c1ccc(Br)cc1 | 87%
58 | CC(=O)Nc1cccc(NC(=O)Cn2c(-c3cccnc3)ccc(C#N)c2=O)c1 | 89%
59 | CCn1c2ccccc2c2cc(CN3CCN(Cc4cc(OC)c(O)c(OC)c4)CC3)ccc21 | 54%
60 | Cc1cccc(OC(C)C(=O)Nc2nonc2-c2ccc(Br)cc2)c1C (centres undefined) | 94%
61 | CCOC(=O)c1ccc(NC(=O)c2ccc(-c3cccc(Cl)c3C)o2)cc1 | 59%
62 | Cc1cn2c(=O)cc(COC(=O)COc3ccc(C)c(C)c3)nc2s1 | 63%
63 | Cc1ccc(Cl)cc1NC(c1ccc(F)cc1)c1nnc(-c2ccccc2)o1 (centres undefined) | 117%
64 | Cc1ccccc1Cn1c2ccccc2c2cnn(CC(=O)N3CCC(C)CC3)c(=O)c21 | 12% (active)
